Experimental data as given in PubChem BioAssay.
Calls of active or inactive are those of the source.

What was measured:
[1] = E. coli DRC41 culture turbidity changes, primary screen, E. coli filamentation inducer project, strain DRC41, OD650, 48 h (AID 1152);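 note: E. coli MC1000 strain DRC41 lacking acrAB efflux pump and sulA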; conditions: E. coli DRC41 (acrAB sulA), higher = more signal, called active from +8 up or from −8 down
[2] = small-molecule binders of probe aLefty1, primary screen, biochemical, small-molecule microarray, 635/667 nm fluorescence (AID 1153); conditions: higher = more signal;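 note: score merges spot fluorescence with signal-to-noise ratio from the scanned slide images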
[3] = PSAC antagonists in infected red cells, primary screen, cell-based, P. falciparum Indochina, OD700, 1 h (AID 1154); conditions: P. falciparum Indochina infected RBC osmotic lysis, higher = more signal, called active from +8 up or from −8 down
[4] = PSAC antagonists in infected red cells, primary screen, cell-based, P. falciparum Indochina, OD700, 2 h (AID 1155);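 note: lysis reports solute entry through the parasite surface anion channel PSAC; channel blockers reduce lysis of infected cells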; conditions: P. falciparum Indochina infected erythrocytes, osmotic lysis OD700; higher = more signal, called active from +8 up or from −8 down
[5] = osmotic lysis modulators in infected erythrocytes, primary screen, PSAC antagonist project, cell-based, P. falciparum Indochina, OD700, 3 h (AID 1156); conditions: higher = more signal, called active from +8 up or from −8 down
[6] = PSAC antagonists in infected red cells, primary screen, cell-based, P. falciparum Indochina, OD700, 18 h (AID 1157); conditions: P. falciparum Indochina infected erythrocytes, osmotic lysis OD700, 18 h; higher = more signal, called active from +8 up or from −8 down
[7] = modulators of S6 phosphorylation in cells, primary screen, cell-based, A549, cytoblot, luminescence, serum-stimulated (AID 1158); conditions: A549 phospho-S6 cytoblot, 5 h, higher = more signal;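 note: serum-stimulated A549 lung adenocarcinoma cells; signal is phosphorylated S6 detected by cytoblot immunostaining with HRP secondary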
[8] = biological target: NADPH oxidase 2 (Homo sapiens) (UniProt P04839); experiment: NOX2-dependent H2O2 signal modulators, primary screen, NOX inhibitor project, cell-based, HEK293-NOX2, PMA-stimulated, Amplex Red fluorescence (AID 1159); conditions: 45 min, higher = more signal, called active from +8 up or from −8 down; note: test concentration not given here
[9] = biological target: NADPH oxidase 4 (Homo sapiens) (UniProt Q9NPH5); experiment: NOX4-dependent H2O2 signal modulators, primary screen, NOX inhibitor project, cell-based, HEK293-NOX4, tetracycline-induced, Amplex Red fluorescence (AID 1160); conditions: 45 min, higher = more signal, called active from +8 up or from −8 down
[10] = biological target: NADPH oxidase 5 (Homo sapiens) (UniProt Q96PH1); experiment: NOX5-dependent H2O2 signal modulators, primary screen, NOX inhibitor project, cell-based, HEK293-NOX5, Amplex Red fluorescence (AID 1161); conditions: HEK293-NOX5, ionomycin, 45 min, higher = more signal
[11] = A549 cell viability effects, profiling panel, calcein-AM fluorescence, 48 h, basal (AID 1162); conditions: higher = more signal; note: test concentration not given here
[12] = adipocyte viability effects, profiling panel, cell-based, 3T3-L1 adipocytes, calcein-AM fluorescence, 48 h, basal (AID 1163); conditions: 3T3-L1 adipocytes viability, higher = more signal; note: test concentration not given here
[13] = HepG2 cell viability effects, profiling panel, calcein-AM fluorescence, 48 h, basal (AID 1164); conditions: higher = more signal; note: test concentration not given here
[14] = MM1S cell viability effects, profiling panel, calcein-AM fluorescence, 48 h, basal (AID 1165); conditions: higher = more signal;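 note: viability of MM1S multiple myeloma cells under basal unstimulated conditions; test concentration not given here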
[15] = basal RPMI8226 viability, no added stimulus, profiling panel, cell-based, calcein-AM fluorescence, 48 h, PK04 Diversity Set (AID 1166); conditions: RPMI8226 myeloma viability, higher = more signal;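 note: cells grown under basal conditions without added stimulus; test concentration not given here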
[16] = basal HepG2 mitochondrial membrane potential changes, profiling panel, cell-based, JC-1 fluorescence, 24 h, 100 nL compound (AID 1167); conditions: higher = more signal; note: test concentration not given here
[17] = basal 3T3-L1 adipocyte mitochondrial potential changes, profiling panel, cell-based, JC-1 fluorescence, 3T3-L1 adipocytes, 24 h, 100 nL compound (AID 1168); conditions: JC-1 mitochondrial fluorescence, higher = more signal, called active from +8 up or from −8 down; note: test concentration not given here
[18] = basal RPMI8226 mitochondrial membrane potential changes, profiling panel, cell-based, JC-1 fluorescence, 24 h, 100 nL compound (AID 1169); conditions: RPMI8226 myeloma, JC-1 mitochondrial potential fluorescence, higher = more signal; note: test concentration not given here
[19] = basal MM1S mitochondrial membrane potential changes, profiling panel, cell-based, JC-1 fluorescence, 24 h, 100 nL compound (AID 1170); conditions: higher = more signal; note: test concentration not given here
[20] = A549 lung cancer cell viability effects, profiling panel, resazurin fluorescence, 24 h, PK04 Diversity Set (AID 1171); conditions: higher = more signal, called active from +8 up or from −8 down; note: test concentration not given here

Chain of NADPH oxidase 4 (Homo sapiens) (Q9NPH5 whole entry, looked up): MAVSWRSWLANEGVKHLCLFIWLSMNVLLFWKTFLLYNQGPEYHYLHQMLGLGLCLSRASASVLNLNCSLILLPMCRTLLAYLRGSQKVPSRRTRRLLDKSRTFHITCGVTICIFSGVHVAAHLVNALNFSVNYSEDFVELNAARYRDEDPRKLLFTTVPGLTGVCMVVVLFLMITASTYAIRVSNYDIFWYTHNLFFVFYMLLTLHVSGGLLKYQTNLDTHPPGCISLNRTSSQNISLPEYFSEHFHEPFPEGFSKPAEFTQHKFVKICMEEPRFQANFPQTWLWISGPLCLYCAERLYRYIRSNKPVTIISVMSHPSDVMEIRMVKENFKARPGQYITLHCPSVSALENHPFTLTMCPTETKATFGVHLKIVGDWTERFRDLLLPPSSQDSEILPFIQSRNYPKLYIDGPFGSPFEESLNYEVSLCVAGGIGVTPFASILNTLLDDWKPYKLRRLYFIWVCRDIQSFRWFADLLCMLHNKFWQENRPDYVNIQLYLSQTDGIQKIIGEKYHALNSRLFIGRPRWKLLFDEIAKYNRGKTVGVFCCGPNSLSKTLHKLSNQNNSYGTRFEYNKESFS
Chain of NADPH oxidase 5 (Homo sapiens) (Q96PH1 whole entry, looked up): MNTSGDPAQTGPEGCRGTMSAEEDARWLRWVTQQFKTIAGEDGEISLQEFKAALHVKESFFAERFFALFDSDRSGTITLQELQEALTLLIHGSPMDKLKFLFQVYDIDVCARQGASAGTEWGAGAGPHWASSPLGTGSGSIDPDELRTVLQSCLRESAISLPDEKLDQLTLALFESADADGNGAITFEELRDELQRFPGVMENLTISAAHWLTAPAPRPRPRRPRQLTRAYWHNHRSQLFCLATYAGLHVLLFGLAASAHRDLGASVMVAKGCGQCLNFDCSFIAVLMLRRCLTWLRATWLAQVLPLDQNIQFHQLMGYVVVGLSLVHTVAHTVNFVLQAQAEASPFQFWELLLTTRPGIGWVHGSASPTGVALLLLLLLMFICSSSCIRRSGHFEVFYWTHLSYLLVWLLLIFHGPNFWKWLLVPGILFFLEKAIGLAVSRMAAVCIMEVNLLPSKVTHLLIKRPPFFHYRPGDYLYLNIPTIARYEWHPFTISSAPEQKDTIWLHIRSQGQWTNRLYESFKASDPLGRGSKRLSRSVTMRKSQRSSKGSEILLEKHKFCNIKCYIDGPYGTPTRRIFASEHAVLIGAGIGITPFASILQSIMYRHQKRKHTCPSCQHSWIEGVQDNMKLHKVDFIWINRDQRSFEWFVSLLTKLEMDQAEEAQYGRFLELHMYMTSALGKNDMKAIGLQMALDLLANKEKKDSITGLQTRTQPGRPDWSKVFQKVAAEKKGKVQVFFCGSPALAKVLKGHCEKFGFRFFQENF
Chain of NADPH oxidase 2 (Homo sapiens) (P04839 whole entry, looked up): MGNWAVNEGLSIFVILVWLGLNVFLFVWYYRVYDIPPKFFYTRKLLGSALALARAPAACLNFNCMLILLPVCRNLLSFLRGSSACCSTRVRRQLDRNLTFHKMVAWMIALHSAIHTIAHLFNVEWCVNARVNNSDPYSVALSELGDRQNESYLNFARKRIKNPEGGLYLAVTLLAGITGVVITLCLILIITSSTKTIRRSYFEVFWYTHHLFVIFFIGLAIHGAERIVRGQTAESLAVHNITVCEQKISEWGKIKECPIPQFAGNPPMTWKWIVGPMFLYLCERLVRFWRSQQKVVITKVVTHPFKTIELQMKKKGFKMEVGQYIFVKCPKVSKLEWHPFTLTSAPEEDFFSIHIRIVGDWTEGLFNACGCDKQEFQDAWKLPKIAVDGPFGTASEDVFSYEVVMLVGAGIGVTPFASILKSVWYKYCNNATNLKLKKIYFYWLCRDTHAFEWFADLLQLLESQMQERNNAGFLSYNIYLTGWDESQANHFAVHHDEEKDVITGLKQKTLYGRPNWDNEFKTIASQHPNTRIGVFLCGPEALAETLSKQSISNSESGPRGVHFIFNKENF

With `COCCOC(=O)N1C(=O)[C@@]2(c3cc(C#CCC(C(=O)OC)C(=O)OC)ccc31)[C@H](c1ccc(OCCO)cc1)N1[C@H](c3ccccc3)[C@H](c3ccccc3)OC(=O)[C@H]1[C@@H]2C(=O)N1CCCCCCC1` the z-score [1] was 0.759 (inactive), the composite z-score [2] was 2.81 and the z-score [3] was 3.66 (inactive). For the same compound, the z-score [4] was 1.98 (inactive), the z-score [5] was 1.04 (inactive) and the z-score [6] was 0.901 (inactive). For the same compound, the z-score [7] was -0.0522, the z-score [8] was 2.05 (inactive) and the z-score [9] was 0.397 (inactive). It also gave a z-score [10] of 2.28, a z-score [11] of 0.52 and a z-score [12] of 0.586. For the same compound, the z-score [13] was 0.496, the z-score [14] was -0.169 and the z-score [15] was -0.602. The z-score [16] was 0.119, the z-score [17] was -2.24 (inactive) and the z-score [18] was -0.635. For the same compound, the z-score [19] was -1.15 and the z-score [20] was 0.78 (inactive).
For `COCCOC(=O)N1C(=O)[C@@]2(c3cc(C#CC4=CCCCC4)ccc31)[C@H](c1ccc(OCCO)cc1)N1[C@H](c3ccccc3)[C@H](c3ccccc3)OC(=O)[C@H]1[C@@H]2C(=O)N1CCCCCCC1`, the z-score [1] was 3.39 (inactive), the composite z-score [2] was 1.85 and the z-score [3] was 2.24 (inactive). For the same compound, the z-score [4] was 0.742 (inactive), the z-score [5] was 0.171 (inactive) and the z-score [6] was -0.521 (inactive). The z-score [7] was 2.26, the z-score [8] was 1.44 (inactive) and the z-score [9] was 0.639 (inactive). For the same compound, the z-score [10] was 1.3, the z-score [11] was 0.508 and the z-score [12] was 1.35. It also gave a z-score [13] of 1.5, a z-score [14] of 0.177 and a z-score [15] of -0.288. For the same compound, the z-score [16] was -0.288, the z-score [17] was -2.7 (inactive) and the z-score [18] was -1.19. For the same compound, the z-score [19] was -1.21 and the z-score [20] was -2.16 (inactive).
With `C=CCC(OC(C)=O)[C@@H]1[C@@H](N(Cc2ccc(-c3cccc(C(F)(F)F)c3)o2)C(=O)c2cccc3ccccc23)c2cc(OCCCO)ccc2N1C(=O)c1ccc2ccccc2n1` (stereo not given in full) the z-score [1] was -0.855 (inactive), the composite z-score [2] was 0.007 and the z-score [3] was 0.706 (inactive). The z-score [4] was -0.342 (inactive), the z-score [5] was 1.32 (inactive) and the z-score [6] was 0.139 (inactive). The z-score [7] was 0.2, the z-score [8] was -3.37 (inactive) and the z-score [9] was -1.17 (inactive). For the same compound, the z-score [10] was -0.606, the z-score [11] was -0.16 and the z-score [12] was 0.953. The z-score [13] was -0.0619, the z-score [14] was -0.142 and the z-score [15] was -2.18. For the same compound, the z-score [16] was 2.43, the z-score [17] was -0.637 (inactive) and the z-score [18] was 0.307. The z-score [19] was 0.582 and the z-score [20] was -0.871 (inactive).
In the case of `O=C1O[C@@H](c2ccccc2)[C@@H](c2ccccc2)N2[C@@H](c3ccc(O)cc3)[C@]3(C(=O)Nc4ccc(C#CC5=CCCCC5)cc43)[C@@H](C(=O)N3CCCCCCC3)[C@H]12`, the z-score [1] was 1.3 (inactive), the composite z-score [2] was 2.57 and the z-score [3] was -0.781 (inactive). The z-score [4] was -1.2 (inactive), the z-score [5] was -0.993 (inactive) and the z-score [6] was -2.4 (inactive). For the same compound, the z-score [7] was 2.98, the z-score [8] was 0.682 (inactive) and the z-score [9] was 0.597 (inactive). The z-score [10] was 1.56, the z-score [11] was -0.361 and the z-score [12] was 0.967. The z-score [13] was 0.606, the z-score [14] was 0.212 and the z-score [15] was -1.72. The z-score [16] was 0.41, the z-score [17] was 0.571 (inactive) and the z-score [18] was -0.527. The z-score [19] was 0.135 and the z-score [20] was -0.77 (inactive).
With `CC(C)CNC(=O)[C@@H]1c2ccccc2C(=O)N(C(C)C)[C@H]1c1ccc(CO)cc1` the z-score [1] was 0.941 (inactive), the composite z-score [2] was -0.0559 and the z-score [3] was 0.747 (inactive). For the same compound, the z-score [4] was -0.483 (inactive), the z-score [5] was -0.758 (inactive) and the z-score [6] was -0.779 (inactive). The z-score [7] was 1.85, the z-score [8] was -0.215 (inactive) and the z-score [9] was 0.443 (inactive). It also gave a z-score [10] of 0.887, a z-score [11] of 0.456 and a z-score [12] of 1.27. For the same compound, the z-score [13] was 1.15, the z-score [14] was 0.333 and the z-score [15] was 1.49. For the same compound, the z-score [16] was 1.49, the z-score [17] was 1.29 (inactive) and the z-score [18] was 0.793. For the same compound, the z-score [19] was -0.357 and the z-score [20] was -0.174 (inactive).
With `C=CCC(OC(C)=O)[C@@H]1[C@@H](N(Cc2cc3ccccc3o2)C(=O)Cc2ccc(OC)cc2)c2cc(OCCCO)ccc2N1C(=O)Cc1ccc2ccccc2c1` (stereo not given in full) the z-score [1] was -0.476 (inactive), the composite z-score [2] was 0.152 and the z-score [3] was 2.63 (inactive). For the same compound, the z-score [4] was -0.005 (inactive), the z-score [5] was 1.35 (inactive) and the z-score [6] was 0.308 (inactive). The z-score [7] was 0.638, the z-score [8] was -0.282 (inactive) and the z-score [9] was -0.427 (inactive). The z-score [10] was 1.21, the z-score [11] was 0.583 and the z-score [12] was 0.592. For the same compound, the z-score [13] was -0.118, the z-score [14] was 0.0786 and the z-score [15] was -0.929. The z-score [16] was 2.27, the z-score [17] was -0.315 (inactive) and the z-score [18] was 0.00245. For the same compound, the z-score [19] was -0.692 and the z-score [20] was -1.16 (inactive).
For `CN(C)C(=O)[C@]1(Cc2ccccc2)N=C(c2ccc(OCCCO)cc2)O[C@@H]1c1ccccc1`, the z-score [1] was -0.855 (inactive), the composite z-score [2] was -0.13 and the z-score [3] was 28.8 (active). For the same compound, the z-score [4] was 23.9 (active), the z-score [5] was -0.0356 (inactive) and the z-score [6] was 2.51 (inactive). For the same compound, the z-score [7] was -0.0744, the z-score [8] was 0.945 (inactive) and the z-score [9] was -0.372 (inactive). It also gave a z-score [10] of -1.73, a z-score [11] of -0.092 and a z-score [12] of -0.577. It also gave a z-score [13] of 0.846, a z-score [14] of -0.864 and a z-score [15] of -1. For the same compound, the z-score [16] was 0.0944, the z-score [17] was 0.193 (inactive) and the z-score [18] was -1.11. For the same compound, the z-score [19] was -0.192 and the z-score [20] was 0.747 (inactive).
For `O=C1c2ccccc2[C@@]2(Cc3ccccc3N(Cc3ccccc3)C2=O)[C@H](c2ccc(CO)cc2)N1Cc1ccccc1`, the z-score [1] was -0.757 (inactive), the composite z-score [2] was -0.147 and the z-score [3] was -0.0384 (inactive). For the same compound, the z-score [4] was 0.0732 (inactive), the z-score [5] was 0.0046 (inactive) and the z-score [6] was -0.11 (inactive). The z-score [7] was 0.244, the z-score [8] was 0.0584 (inactive) and the z-score [9] was 0.572 (inactive). The z-score [10] was -0.107, the z-score [11] was -0.574 and the z-score [12] was -0.269. It also gave a z-score [13] of -0.643, a z-score [14] of 0.0744 and a z-score [15] of -0.851. The z-score [16] was -0.0723, the z-score [17] was -0.271 (inactive) and the z-score [18] was 0.167. For the same compound, the z-score [19] was -0.353 and the z-score [20] was -0.381 (inactive).
